Experimental data published in ChEMBL document CHEMBL3433997, “St. Jude Leishmania screening dataset” (2016).

Tests used:
Type in all cases: functional
[1] = target: Solute carrier family 2, facilitated glucose transporter member 1 (Homo sapiens) (UniProt P11166); experiment: ST_JUDE_LEISH: Cytotoxicity at 2uM final concentration against transgenic Leishmania Mexicana promastigotes LmGLUT1 that are glucose transport deficient and complemented with the human glucose transporter GLUT1. Activity is measured by DNA content using SYBR green in vitro
[2] = target: Hexose transporter 1 (Plasmodium falciparum) (UniProt O97467); experiment: ST_JUDE_LEISH: Cytotoxicity at 2uM final concentration against transgenic Leishmania Mexicana promastigotes LmPfHT that are glucose transport deficient and complemented with the Plasmodium falciparum hexose transporter. Activity is measured by DNA content using SYBR green in vitro
[3] = target: Glucose transporter (Leishmania mexicana) (UniProt O61059); experiment: ST_JUDE_LEISH: Cytotoxicity at 2uM final concentration against transgenic Leishmania Mexicana promastigotes LmGT2 that are glucose transport deficient and complemented with the L. Mexicana glucose transporter 2. Activity is measured by DNA content using SYBR green in vitro

Sequence of Solute carrier family 2, facilitated glucose transporter member 1 (Homo sapiens) (P11166 whole entry): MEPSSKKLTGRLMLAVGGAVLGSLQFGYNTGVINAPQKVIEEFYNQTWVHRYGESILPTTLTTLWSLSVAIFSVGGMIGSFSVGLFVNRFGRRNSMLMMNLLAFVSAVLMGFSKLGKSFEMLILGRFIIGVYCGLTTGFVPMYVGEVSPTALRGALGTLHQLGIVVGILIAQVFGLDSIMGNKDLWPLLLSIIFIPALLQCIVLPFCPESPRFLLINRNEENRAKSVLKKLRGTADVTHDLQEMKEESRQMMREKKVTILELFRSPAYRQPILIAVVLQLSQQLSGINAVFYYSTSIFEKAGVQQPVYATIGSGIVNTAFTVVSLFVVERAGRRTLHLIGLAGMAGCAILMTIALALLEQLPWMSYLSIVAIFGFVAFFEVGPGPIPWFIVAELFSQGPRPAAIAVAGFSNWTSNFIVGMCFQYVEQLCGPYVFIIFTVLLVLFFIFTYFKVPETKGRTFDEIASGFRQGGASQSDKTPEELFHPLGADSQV

Row | Compound | inhibition [1] | inhibition [2] | inhibition [3]
1 | O=C(O)c1ccc(-c2cnc3ccc(NC4CCC(O)CC4)nn23)cc1 (stereo unspecified) | 0.42% | 0.39% | -0.34%
2 | Cc1cc(-c2nc3cc(C(=N)N)ccc3[nH]2)c(C)cc1-c1nc2cc(C(=N)N)ccc2[nH]1 | 4.57% | 3.95% | 0.94%
3 | c1cc(CNCC2CCN(CC3CCCCC3)CC2)cc(-n2ccnc2)c1 | -1.01% | -0.61% | 0.1%
4 | O=C(NC1CCN(Cc2ccccc2)CC1)c1cc(-c2cccnc2)nc2ccc(Cl)cc12 | 8.75% | 6.45% | 8.35%
5 | COc1ccc(CC2(CO)CCN(Cc3ccc(O)c(Cl)c3)CC2)cc1 | 9.35% | 7.92% | 5.84%
6 | CN1CCC(NCc2ccc(-c3ccc(S(=O)(=O)NCc4ccccc4)cc3)cc2)CC1 | 0.4% | -1.45% | -3.56%
7 | CC(C)CCN1CCCN(Cc2ccc(C(=O)Nc3ccc(F)c(F)c3)cc2)CC1 | 4.12% | 4.65% | 4.14%
8 | O=C(Nc1ccc([N+](=O)[O-])cc1)Nc1nc2ccc(Cl)cc2s1 | 5.09% | 4.52% | 1.81%
9 | N#Cc1ccc(N/C(=N\c2ccccc2Cl)NC2CCN(Cc3ccccc3)CC2)c(O)c1 | 2.09% | 2.49% | 0.29%
10 | O=C(N[C@H]1CCN(Cc2ccc(OCCN3CCCC3)c3ccccc23)C1)c1ccc(Cl)c(Cl)c1 | 1.59% | 2.72% | -2.78%
11 | Cc1cc(CN2CC[C@H](NC(=O)c3ccc(Cl)c(Cl)c3)C2)ccc1OCCCN(C)C | -2.61% | -3.17% | -2.57%
12 | CN(C)Cc1cccc(-c2ccc(NC(=O)c3ccc4c(=O)n(C5CCCCC5)cnc4c3)cc2)c1 | 76% | 80.4% | 79.8%
